Test results from the supplement of paper PMC11060735.
Several values for one entry are separate records, joined by “and”; a condition that tells them apart may be missing. Equal entries are not always repeated. Structures can show the parent of a compound that is named as a salt. The whole screen tested about 1,800 compounds, of which about 50 (3%) showed activity. Many of the other results were omitted from the sample, so actives are more common in it than they were.

These compounds were tested on mouse p16Ink4a+/- lung fibroblasts (INKBRITE, bleomycin-injured) (assay: percentage of GFP+ (p16Ink4a+) fibroblasts among all cells in well; higher = less depletion of p16Ink4a+ cells, active = 20 or less). Settings: 1 µM; 3 days.
For `Cc1ccc(=O)n(-c2ccccc2)c1` [Pirfenidone], the “percentage of GFP+” value was 46% (inactive). For `N#CC[C@H](C1CCCC1)n1cc(-c2ncnc3[nH]ccc23)cn1` [Ruxolitinib], the “percentage of GFP+” value was 44.6% (inactive). `C[C@@H]1CN(CC(=O)Nc2ccc3c(c2)Cc2cccc(-c4cc(=O)cc(N5CCOCC5)o4)c2S3)C[C@H](C)O1` was tested, and the “percentage of GFP+” value was 44.7% (inactive). In the case of `O=C1c2c(O)cccc2[C@H]([C@@H]2O[C@H](CO)[C@@H](O)[C@H](O)[C@H]2O)c2cc(CO)cc(O)c21` [Aloin], the “percentage of GFP+” value is reported as 20.8% (inactive). For `CC(C)(C)C(=O)OCOP(=O)(COCCn1cnc2c(N)ncnc21)OCOC(=O)C(C)(C)C` [Adefovir Dipivoxil], the “percentage of GFP+” value was 19.4% (active). In the case of `C[C@@H](NCCCc1cccc(C(F)(F)F)c1)c1cccc2ccccc12` [Cinacalcet], the “percentage of GFP+” value is reported as 33.2% (inactive). With `CC(C)CN(C[C@@H](O)[C@H](Cc1ccccc1)NC(=O)O[C@H]1CO[C@H]2OCC[C@H]21)S(=O)(=O)c1ccc(N)cc1` [Darunavir] the “percentage of GFP+” value was 45.7% (inactive). In the case of `CN(C)CCOC(c1ccccc1)c1ccccc1` [Diphenhydramine], the “percentage of GFP+” value is reported as 47.9% (inactive). With `CN1CCN(CCOc2cc(OC3CCOCC3)c3c(Nc4c(Cl)ccc5c4OCO5)ncnc3c2)CC1` [Saracatinib] the “percentage of GFP+” value was 46.2% (inactive). With `O=C(/C=C/c1cccc(S(=O)(=O)Nc2ccccc2)c1)NO` [Belinostat] the “percentage of GFP+” value was 15.9% (active). With `C/C(=N\NC(=S)N1CCC1)c1ccccn1` the “percentage of GFP+” value was 6.13% (active). With `Cc1ccc([N+](=O)[O-])cc1S(=O)(=O)N(C)/N=C/c1cnc2ccc(Br)cn12` the “percentage of GFP+” value was 3.79% (active). With `CCC(=O)Nc1cccc(Oc2nc(Nc3ccc(N4CCN(C)CC4)cc3OC)ncc2Cl)c1` the “percentage of GFP+” value was 42.3% (inactive). For `Cn1c(=O)c2c(ncn2CC2OCCO2)n(C)c1=O` [Doxofylline], the “percentage of GFP+” value was 41% (inactive). `CCCc1cc(C)nc(O)c1CNC(=O)c1cc(-c2ccc(N3CCN(C(C)C)CC3)nc2)cc2c1cnn2C(C)C` was tested, and the “percentage of GFP+” value was 39.6% (inactive). `CNC(=O)[C@H](Cc1ccccc1)NC(=O)[C@H](CC(C)C)[C@H](CSc1cccs1)C(=O)NO` [Batimastat] was tested, and the “percentage of GFP+” value was 41.9% (inactive). `C[C@H](N[C@@H](CCc1ccccc1)C(=O)O)C(=O)N1CCC[C@H]1C(=O)O` [Enalaprilat] was tested, and the “percentage of GFP+” value was 36.7% (inactive). `C=CCc1cc(OC)c(O)c(C(=O)NCCO)c1` [Alibendol] was tested, and the “percentage of GFP+” value was 42.5% (inactive). With `Cc1ccc(NC(=O)c2ccc(CN3CCN(C)CC3)cc2)cc1Nc1nccc(-c2cccnc2)n1` [Imatinib, Imatinib Mesylate] the “percentage of GFP+” value was 32.5% (inactive) and 39% (inactive). For `Cc1c(-c2ccc(O)cc2)n(Cc2ccc(OCCN3CCCCCC3)cc2)c2ccc(O)cc12` [Bazedoxifene], the “percentage of GFP+” value was 47.1% (inactive). `C#Cc1cccc(Nc2ncnc3cc(OCCOC)c(OCCOC)cc23)c1` [Erlotinib] was tested, and the “percentage of GFP+” value was 7.35% (active). With `C[C@]12CC[C@@H]3c4ccc(O)cc4CC[C@H]3[C@@H]1C[C@@H](O)[C@@H]2O` [Estriol] the “percentage of GFP+” value was 49.2% (inactive). `COC(=O)C1=C(C)N=C(C)/C(=C(/O)OC)C1c1ccccc1[N+](=O)[O-]` (stereo not drawn) [Nifedipine] was tested, and the “percentage of GFP+” value was 34.3% (inactive). `CCC(C)(Oc1ccc(C2(c3ccc(OC(C)(CC)C(=O)O)cc3)CCCCC2)cc1)C(=O)O` (stereo not drawn) [Clinofibrate] was tested, and the “percentage of GFP+” value was 52.6% (inactive). For `COc1ccc([C@@H]2CC(=O)c3c(O)cc(O)cc3O2)cc1O` [Hesperetin], the “percentage of GFP+” value was 47.8% (inactive). For `CCN(CC)CCCC(C)Nc1c2ccc(Cl)cc2nc2ccc(OC)cc12` (stereo not drawn) [Quinacrine], the “percentage of GFP+” value was 46.6% (inactive). For `CC(C)C1CCC(C(=O)N[C@H](Cc2ccccc2)C(=O)O)CC1` (stereo partly drawn) [Nateglinide], the “percentage of GFP+” value was 46.5% (inactive). In the case of `Nc1ccccc1NC(=O)c1ccc(CNc2nccc(-c3cccnc3)n2)cc1` [Mocetinostat], the “percentage of GFP+” value is reported as 12.6% (active). `CCc1c(Cl)c(O)c(Cl)c(O)c1C(=O)O[C@H]1[C@H](O)[C@H](OC)[C@H](OC/C2=C\C=C\C[C@H](O)/C(C)=C\[C@H](CC)[C@@H](O[C@@H]3OC(C)(C)[C@@H](OC(=O)C(C)C)[C@H](O)[C@@H]3O)/C(C)=C\C(C)=C/C[C@@H]([C@@H](C)O)OC2=O)O[C@@H]1C` [Fidaxomicin] was tested, and the “percentage of GFP+” value was 50.9% (inactive). `COc1cccc2c1C(=O)c1c(O)c3c(c(O)c1C2=O)C[C@@](O)(C(C)=O)C[C@@H]3O[C@H]1C[C@H](N)[C@H](O)[C@H](C)O1` [Daunorubicin] was tested, and the “percentage of GFP+” value was 24.3% (inactive). In the case of `Cc1cnc(NC(=O)Nc2cc(Br)c(C)cc2OC[C@@H]2CNCCO2)cn1`, the “percentage of GFP+” value is reported as 28.6% (inactive). In the case of `C=CC1=C(C(=O)O)N2C(=O)[C@@H](NC(=O)/C(=N\O)c3csc(N)n3)[C@H]2SC1` [Cefdinir], the “percentage of GFP+” value is reported as 49.9% (inactive). `O=C(Nc1ccccc1Br)N[C@@H]1CCN(c2ccc(C(F)(F)F)cn2)C1` was tested, and the “percentage of GFP+” value was 39.1% (inactive). In the case of `COC[C@H](NC(=O)c1cnc(C)s1)C(=O)N[C@@H](COC)C(=O)N[C@@H](Cc1ccccc1)C(=O)C1(C)CO1` (stereo partly drawn) [Oprozomib], the “percentage of GFP+” value is reported as 5.21% (active). `COc1cc([C@@H]2c3cc4c(cc3[C@@H](O[C@@H]3O[C@@H]5CO[C@@H](C)O[C@H]5[C@H](O)[C@H]3O)[C@H]3COC(=O)[C@H]23)OCO4)cc(OC)c1O` [Etoposide] was tested, and the “percentage of GFP+” value was 19.3% (active). For `CCCCCOC(=O)Nc1nc(=O)n([C@@H]2O[C@H](C)[C@@H](O)[C@H]2O)cc1F` [Capecitabine], the “percentage of GFP+” value was 40.5% (inactive). With `O=c1c(-c2ccc(O)cc2)coc2cc(O)cc(O)c12` [Genistein] the “percentage of GFP+” value was 47.5% (inactive). For `CC[C@H](/C=C/[C@@H](C)[C@@H]1CC[C@H]2[C@@H]3CC=C4C[C@@H](O)CC[C@]4(C)[C@@H]3CC[C@@]21C)C(C)C` [Stigmasterol], the “percentage of GFP+” value was 44.8% (inactive). `CN(C)c1ccc(C(=O)NCCCCCCC(=O)NO)cc1` was tested, and the “percentage of GFP+” value was 30.4% (inactive). In the case of `Cc1cc(C)c(CNC(=O)c2cc(-c3ccc(CN4CCOCC4)cc3)cc3c2cnn3C2CCCC2)c(O)n1`, the “percentage of GFP+” value is reported as 49.7% (inactive). With `NC(=S)N/N=C/c1ncccc1N` [Triapine] the “percentage of GFP+” value was 17.4% (active). For `CCCCCCCCCCCCCCCC(=O)OC1C(SC)OC(C(NC(=O)C2CC(CCC)CN2C)C(C)Cl)C(O)C1O` (stereo not drawn) [Clindamycin palmitate HCl], the “percentage of GFP+” value was 45.8% (inactive). `COC(=O)CCSCc1ccc(-c2onc(C)c2NC(=O)OC(C)c2ccccc2Cl)cc1` (stereo not drawn) was tested, and the “percentage of GFP+” value was 43.9% (inactive). `CC(C)c1cc(C(C)C)c(CC(=O)NS(=O)(=O)Oc2c(C(C)C)cccc2C(C)C)c(C(C)C)c1` [Avasimibe] was tested, and the “percentage of GFP+” value was 53.1% (inactive). For `O=C1CCc2cc(OCCCCc3nnnn3C3CCCCC3)ccc2N1` [Cilostazol], the “percentage of GFP+” value was 45.1% (inactive). In the case of `Cc1[nH]c2ccccc2c1CCNCc1ccc(/C=C/C(=O)NO)cc1` [Panobinostat], the “percentage of GFP+” value is reported as 2.9% (active). In the case of `COc1ccc(CNc2nc(N3CCC[C@H]3CO)ncc2C(=O)NCc2ncccn2)cc1Cl` [Avanafil], the “percentage of GFP+” value is reported as 46.5% (inactive). With `CCC[C@H](NC(=O)/C(C#N)=C/c1cccc(Br)n1)c1ccccc1` [Degrasyn] the “percentage of GFP+” value was 13.1% (active).
